Data taken from PubChem BioAssay (NCATS).

Test: High-throughput drug toxicity screening in the BPDCN cell line Gen2.2 (AID 1224824)
Conditions: Gen2.2 BPDCN cells; at 45.8 µM (top of the series)
Text: Blastic plasmacytoid dendritic cell neoplasm (BPDCN) is a rare, aggressive and largely incurable hematologic malignancy originating from plasmacytoid dendritic cells (pDCs). Although an initial response to chemotherapy is common, BPDCN prognosis is extremely poor and most patients relapse with drug-resistant disease leading to a median overall survival of ~1 year after diagnosis. To explore novel potential therapeutic strategies in BPDCN, we performed a high-throughput drug toxicity screening in BPDCN cell liens, using of a library of 1,912 small molecules, enriched for compounds that are either approved or in early stages of development for cancer therapy.
A total of 500 exponentially growing Gen2.2 cells were seeded per well in 5 uL of media (RPMI + Glutamine, without phenol red plus10% FBS and 1X Pen/Strep) into 1536-well solid white high base tissue culture treated Greiner One Bio Plates (789173-F), using a multidrop combi dispenser and a small sterile cassette. Compounds and controls totaling 23nL per well (negative control DMSO and positive control 9.2 uM Bortezomib-final) were immediately added to the plates using a 1536 head pin tool from Kalypsys. The plates were then covered with stainless steel gasket lids from Kalypsys and incubated for 48 hours at 37C under 95% relative humidity with 5% CO2. After 48 hours, the plates were removed and allowed to reach room temperature before 3 uL of Cell Titer Glo reagent (Promega) were added using an Aurora Flying Reagent Dispenser Bioraptor. The plates were then spun at 1000 rpms to remove bubbles and incubated for 15 minutes at room temperature before reading on a ViewLux using a luminescent filter with a 10 second exposure. The relative luciferase units were used to calculated percent activity using DMSO as 100% and Bortezomib as 0%.

Compound | cell viability, % of control (lower = more cytotoxic)
CC(C)(O)C(=O)Nc1ccc([N+](=O)[O-])c(C(F)(F)F)c1 | 21%
CCN1C[C@]2(OC(=O)c3ccccc3NC(C)=O)CC[C@H](OC)[C@@]34[C@H]5CC6[C@@H](OC)C[C@](O)(C(C[C@@H]23)[C@@H]14)[C@@]5(O)[C@@H]6OC | 137%
C[C@]12CC[C@H]3[C@@H](CCC4=CC(=O)CC[C@@]43C)[C@H]1CC[C@H]2O | 83.2%
C[C@]12COC(=O)C[C@@H]1CC[C@@H]1[C@H]2CC[C@@]2(C)[C@H]1CC[C@]2(C)O | 122%
COc1ccc2c(c[n+](C)c3c4cc5c(cc4ccc23)OCO5)c1OC | 7.65%
CCCC[N+]1(C)[C@H]2CC(OC(=O)[C@H](CO)c3ccccc3)C[C@H]1[C@H]1O[C@H]12 (stereo not given in full) | 119%
N#C[C@H](O[C@@H]1O[C@H](CO[C@@H]2O[C@H](CO)[C@H](O)[C@H](O)[C@H]2O)[C@H](O)[C@H](O)[C@H]1O)c1ccccc1 | 180%
CC(=O)Nc1ccc(OC[C@](C)(O)C(=O)Nc2ccc([N+](=O)[O-])c(C(F)(F)F)c2)cc1 | 138%
C=C[C@@H]1CN2CCC1C[C@@H]2[C@@H](O)c1ccnc2ccccc12 (stereo not given in full) | 220%
Cc1c(C(=O)Nc2cccc(C(F)(F)F)c2)cc(-c2ccccc2)n1CCCN1CCOCC1 | 52.7%
C#CC1(O)CCC2C3CCC4=CC(=O)CCC4(C)C3CCC21C (stereo not given) | 168%
O=C(Oc1ccc([N+](=O)[O-])cc1)N1CCC(C(O)(c2ccc3c(c2)OCO3)c2ccc3c(c2)OCO3)CC1 | 40.5%
Cc1c(N)nc([C@H](CC(N)=O)NC[C@@H](N)C(N)=O)nc1C(=O)N[C@H](C(=O)N[C@@H](C)[C@H](O)[C@@H](C)C(=O)N[C@@H](C(=O)NCCc1nc(-c2nc(C(=O)NCCC[S+](C)C)cs2)cs1)[C@@H](C)O)C(O[C@H]1O[C@H](CO)[C@H](O)[C@@H](O)[C@@H]1O[C@H]1O[C@H](CO)[C@@H](O)[C@H](OC(N)=O)[C@H]1O)c1cnc[nH]1 (stereo not given in full) | 132%
NC1CC1c1ccccc1 (stereo not given) | 70.9%
C[C@](O)(COc1ccc(C#N)cc1)C(=O)Nc1ccc(C#N)c(C(F)(F)F)c1 | 54.6%
O=C(N[C@@H](COc1ccc2[nH]c(=O)[nH]c2c1)c1ccccc1)c1cccn(Cc2ccc(F)c(F)c2)c1=O | 46.5%
C[C@@]12OC(=O)[C@]1([C@@H](O)[C@@H]1C=CCCC1)NC(=O)[C@H]2CCCl | 5.68%
CCCN1CCO[C@@H]2c3cc(O)ccc3OC[C@@H]21 | 209%
CC[C@H]1C=CC=CC[C@@H](C)[C@H](O)[C@@](C)(O)C(=O)[C@@H](C)[C@H](O)[C@@H](C)C(=O)[C@@H](C)[C@H](O)[C@@H](C)C=CC(=O)O[C@@H]2[C@@H](C)[C@H](CC1)O[C@]1(CC[C@H](C)[C@H](C[C@@H](C)O)O1)[C@H]2C | 8.73%
C=C[C@@H]1CN2CCC1C[C@H]2[C@H](O)c1ccnc2ccccc12 (stereo not given in full) | 14.7%

Compound | cell viability, % of control (lower = more cytotoxic)
O=S(=O)(CC1CS1)c1ccc(Oc2ccccc2)cc1 (stereo not given) | 3.87%
CC(N[C@H]1C[C@H]1c1ccccc1)c1ccc2c(c1)OCCO2 (stereo not given in full) | 154%
CCOC(=O)c1cncn1[C@H](C)c1ccccc1 | 124%
COc1ccc(N(C(=O)Oc2c(C)cccc2C)c2ccnc(Nc3ccc(N4CCN(C)CC4)cc3)n2)c(OC)c1 | 137%
O=c1[nH]c2ccccc2n1C1CCN(Cc2ccc(-c3[nH]c4cc5ncnc5cc4nc3-c3ccccc3)cc2)CC1 | 4.84%
CCNC(=O)C[C@@H]1N=C(c2ccc(Cl)cc2)c2cc(OC)ccc2-n2c(C)nnc21 | 12.3%
CC(C)N[C@@H]1CCn2c(=O)[nH]c3cccc(c32)[C@@H]1O | 22.6%
C1=C2CCCN[C@H]2[C@@H]2C[C@H]1[C@@H]1CCCCN1C2 | 131%
CN(C)NC(=O)CCC(=O)O | 121%
CSCC[C@@H](NC(=O)[C@@H](Cc1ccccc1)NC(=O)CNC(=O)CNC(=O)[C@@H](N)Cc1ccc(O)cc1)C(=O)O | 140%
CN1[C@H]2CC(O)C[C@H]1[C@H]1O[C@H]12 (stereo not given in full) | 21.9%
Cc1c(C(=O)c2cccc3ccccc23)c2cccc3c2n1[C@H](CN1CCOCC1)CO3 | 17.7%
O=C1C=CC[C@@H]2[C@H]3CCCN4CCC[C@@H](CN12)[C@@H]34 | 126%
CC[C@@H]1[C@@H](C)O[C@@](O)([C@@H](C)[C@H](O)[C@H](C)[C@H]2OC(=O)C=CC=C[C@@H](C)[C@@H]([C@@H](C)[C@@H](O)[C@H](C)[C@@]3(O)C[C@H](O[C@H]4C[C@H](O)[C@H](O)[C@H](C)O4)[C@H](CC)[C@@H](C)O3)OC(=O)C=CC=C[C@@H]2C)C[C@H]1O[C@H]1C[C@H](O)[C@H](O)[C@H](C)O1 | 11.5%
CCNC(=O)CC1N=C(c2ccc(Cl)cc2)c2cc(OC)ccc2-n2c(C)nnc21 (stereo not given) | 15.2%
CN1CCN(c2ccc([N+](=O)[O-])c3no[n+]([O-])c23)CC1 | 4.61%
O=C1CCC[C@@H]2[C@H]3CCCN4CCC[C@@H](CN12)[C@@H]34 | 219%
CC(C)N(CCNC(=O)CN1CCCC1=O)C(C)C | 108%
c1ccc2c(CN3CCNCC3)cccc2c1 | 112%
COc1ccc(CC2NCCc3cc(OC)c(OC)cc32)cc1OC (stereo not given) | 150%
